Test results as given in PubChem BioAssay (NCATS).
Active and inactive are the calls of the source. Unless noted, calls come from the whole dose curve; as a rule, active = well fitted curve in the direction sought with a large enough effect; inconclusive = small, poorly fitted or top-dose-only effect, or another doubt; inactive = no such curve, though single readings can be large; an effect the other way counts as inactive or inconclusive.

What was measured:
[1] = molecular target: Phosphoglycerate kinase, glycosomal (Trypanosoma brucei brucei) (UniProt P07378); experiment: qHTS Validation Assay to Find Inhibitors of Phosphoglycerate Kinase (AID 504547)
Phosphoglycerate kinase, glycosomal (Trypanosoma brucei brucei), sequence (P07378 whole entry, looked up): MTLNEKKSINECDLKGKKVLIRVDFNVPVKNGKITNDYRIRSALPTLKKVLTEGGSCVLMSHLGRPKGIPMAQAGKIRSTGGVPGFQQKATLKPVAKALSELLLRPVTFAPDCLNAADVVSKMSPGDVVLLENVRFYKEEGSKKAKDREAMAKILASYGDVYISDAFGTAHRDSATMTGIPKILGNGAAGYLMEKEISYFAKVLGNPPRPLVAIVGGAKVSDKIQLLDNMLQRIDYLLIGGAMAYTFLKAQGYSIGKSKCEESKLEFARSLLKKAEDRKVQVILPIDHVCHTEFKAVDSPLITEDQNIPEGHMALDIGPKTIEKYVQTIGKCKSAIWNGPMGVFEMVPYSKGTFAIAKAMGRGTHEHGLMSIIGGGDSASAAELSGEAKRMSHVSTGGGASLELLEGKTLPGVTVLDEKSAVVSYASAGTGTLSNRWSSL
Method in brief: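 Inhibition of the enzyme is judged by a Kinase-Glo Plus luminescent signal following a one-hour incubation at room temperature. Because 1,3-BPG is unstable, it is made in situ by GAPDH at 100nM final; no-PGK wells define the baseline.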

[2] = molecular target: phosphoglycerate mutase (Leishmania major) (UniProt Q4Q090); experiment: qHTS Validation Assay to Find Inhibitors of Phosphoglycerate Mutase (AID 504548);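 note: end-point luminescence from Kinase-GloPlus after the PGAM reaction; series mostly up to about 58 µM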
phosphoglycerate mutase (Leishmania major), sequence (Q4Q090 1-553): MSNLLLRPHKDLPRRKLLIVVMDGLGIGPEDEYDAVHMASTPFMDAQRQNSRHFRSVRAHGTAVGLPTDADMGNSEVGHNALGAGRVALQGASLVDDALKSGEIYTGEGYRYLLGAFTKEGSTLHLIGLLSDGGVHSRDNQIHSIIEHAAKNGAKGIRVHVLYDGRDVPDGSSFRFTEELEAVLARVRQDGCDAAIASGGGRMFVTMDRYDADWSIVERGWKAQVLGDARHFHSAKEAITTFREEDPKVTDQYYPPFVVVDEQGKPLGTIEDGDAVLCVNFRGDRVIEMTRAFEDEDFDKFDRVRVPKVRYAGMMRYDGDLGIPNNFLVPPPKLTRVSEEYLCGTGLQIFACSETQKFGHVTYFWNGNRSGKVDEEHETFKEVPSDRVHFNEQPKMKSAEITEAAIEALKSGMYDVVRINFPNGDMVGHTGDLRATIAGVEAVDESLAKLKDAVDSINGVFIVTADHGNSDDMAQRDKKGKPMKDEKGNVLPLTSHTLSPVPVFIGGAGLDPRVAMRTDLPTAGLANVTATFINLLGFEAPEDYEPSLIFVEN
Method in brief: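 Inhibition of L. major PGAM was assessed by Kinase-GloPlus luminescence following a 45-minute room-temperature reaction with enzyme at 1.25nM final.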

[3] = Inducers of the Endoplasmic Reticulum Stress Response (ERSR) in human glioma: Validation (AID 504836); note: potency is the fitted concentration of half-maximal effect
Method in brief: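 ERSR induction read as luciferase luminescence (Bright-Glo, 10 min at room temperature) in stably transfected human U87-MG glioma cells exposed to compounds for 16 h, using GRP78 as sensor.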

[4] = molecular target: Ubiquitin carboxyl-terminal hydrolase 1 (Homo sapiens) (UniProt O94782); experiment: Inhibitors of USP1/UAF1: Pilot qHTS (AID 504865); note: nearly all actives have a fitted effect of over 35% in size; note: potency is the fitted concentration of half-maximal effect
Ubiquitin carboxyl-terminal hydrolase 1 (Homo sapiens), sequence (O94782 whole entry, looked up): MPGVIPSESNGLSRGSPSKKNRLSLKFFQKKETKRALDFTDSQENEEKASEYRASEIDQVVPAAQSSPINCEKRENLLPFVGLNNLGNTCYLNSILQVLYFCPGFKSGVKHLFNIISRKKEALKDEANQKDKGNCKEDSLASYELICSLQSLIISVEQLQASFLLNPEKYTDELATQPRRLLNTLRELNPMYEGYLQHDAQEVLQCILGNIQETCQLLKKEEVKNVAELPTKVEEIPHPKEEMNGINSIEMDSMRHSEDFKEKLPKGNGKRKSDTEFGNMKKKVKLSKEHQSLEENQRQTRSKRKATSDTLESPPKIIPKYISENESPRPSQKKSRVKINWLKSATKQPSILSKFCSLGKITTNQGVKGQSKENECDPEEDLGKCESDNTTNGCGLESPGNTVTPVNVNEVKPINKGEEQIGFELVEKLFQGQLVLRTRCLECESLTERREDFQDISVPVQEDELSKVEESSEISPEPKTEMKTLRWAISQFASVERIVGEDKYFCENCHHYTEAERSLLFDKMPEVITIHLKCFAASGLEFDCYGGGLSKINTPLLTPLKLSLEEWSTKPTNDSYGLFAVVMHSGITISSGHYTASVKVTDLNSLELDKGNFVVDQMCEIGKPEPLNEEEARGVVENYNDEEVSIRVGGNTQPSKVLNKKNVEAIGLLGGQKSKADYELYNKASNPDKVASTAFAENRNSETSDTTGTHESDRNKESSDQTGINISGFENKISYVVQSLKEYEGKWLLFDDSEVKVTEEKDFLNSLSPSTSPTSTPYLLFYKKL
Method in brief: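 Deubiquitinase activity followed as kinetic rhodamine fluorescence release from 150 nM Ub-Rho. 1 nM USP1/UAF1 with compound, after 15 min room-temperature preincubation, in HEPES pH 7.8 buffer containing TCEP, EDTA, BSA and Tween-20.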

[5] = qHTS for Inhibitors of ATXN expression: Validation of Cytotoxic Assay (AID 588349)
Method in brief: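 HEK293 cells treated with titrated compound for 72 hr at 37 degrees C; viability read as intracellular ATP by CellTiter Glo luminescence.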

[6] = qHTS for Inhibitors of ATXN expression: Validation (AID 588378); note: series mostly up to about 57 µM; nearly all actives have a fitted effect of over 75% in size
Method in brief: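 Luciferase luminescence (Bright-Glo) from an ATXN2-FFLuc HEK293 line after 24 h compound exposure at 37 °C, preceded by a CellTiter-Fluor fluorescence viability read. Serial dilutions of a reference ATXN2 inhibitor and a luciferase inhibitor served as controls.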

[7] = molecular target: DNA dC->dU-editing enzyme APOBEC-3G (Homo sapiens) (UniProt Q9HC16); experiment: qHTS for inhibitors of Vif-A3G interactions: Validation (AID 588379)
DNA dC->dU-editing enzyme APOBEC-3G (Homo sapiens), sequence (Q9HC16 whole entry, looked up): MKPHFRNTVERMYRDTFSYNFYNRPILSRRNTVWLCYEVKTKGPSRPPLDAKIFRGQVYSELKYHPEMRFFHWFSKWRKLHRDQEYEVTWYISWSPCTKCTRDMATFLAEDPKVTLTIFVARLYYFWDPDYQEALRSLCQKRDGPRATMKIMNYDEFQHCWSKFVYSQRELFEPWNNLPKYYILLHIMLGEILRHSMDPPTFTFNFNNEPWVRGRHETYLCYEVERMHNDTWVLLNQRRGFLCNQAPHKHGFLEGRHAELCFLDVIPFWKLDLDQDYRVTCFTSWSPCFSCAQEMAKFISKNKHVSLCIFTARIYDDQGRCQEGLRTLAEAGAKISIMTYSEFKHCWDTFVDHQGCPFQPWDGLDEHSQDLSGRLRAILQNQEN
Method in brief: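 HeLa cells stably expressing Vif and A3G-eYFP, 700 cells/well, incubated overnight at 37 deg C, then exposed to compound overnight at 37 deg C. Inhibition of Vif-mediated degradation read as increased yellow fluorescence (Ex 488/Em 500-530) by laser-scanning cytometry.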

[8] = molecular target: Estrogen receptor (Homo sapiens) (UniProt P03372); experiment: qHTS assay for small molecule agonists of estrogen receptor alpha signaling (AID 588514; calls by dose curve; note: nearly all actives have a fitted effect of over 70% in size)
Estrogen receptor (Homo sapiens), sequence (P03372 whole entry, looked up): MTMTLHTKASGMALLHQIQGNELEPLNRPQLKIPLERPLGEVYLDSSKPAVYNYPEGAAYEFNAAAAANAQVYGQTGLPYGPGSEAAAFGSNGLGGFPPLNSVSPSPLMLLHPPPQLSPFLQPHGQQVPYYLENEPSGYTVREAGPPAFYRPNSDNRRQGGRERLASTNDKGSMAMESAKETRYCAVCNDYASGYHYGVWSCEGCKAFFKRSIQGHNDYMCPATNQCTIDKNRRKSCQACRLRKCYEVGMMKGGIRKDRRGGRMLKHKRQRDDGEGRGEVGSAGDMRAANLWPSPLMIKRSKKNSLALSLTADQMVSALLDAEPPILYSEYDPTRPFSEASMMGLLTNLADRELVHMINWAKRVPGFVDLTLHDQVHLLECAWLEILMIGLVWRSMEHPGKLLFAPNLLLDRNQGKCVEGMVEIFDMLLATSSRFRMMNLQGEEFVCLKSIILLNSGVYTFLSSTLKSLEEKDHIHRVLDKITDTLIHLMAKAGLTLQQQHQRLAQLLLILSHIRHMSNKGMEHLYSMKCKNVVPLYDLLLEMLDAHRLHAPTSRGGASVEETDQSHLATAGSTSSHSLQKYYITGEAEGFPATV
Method in brief: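 ER-alpha-UAS-bla GripTite HEK293 cells, 5000/well in 2% charcoal/dextran-stripped FBS medium, treated with compound titrations 18 h at 37 C. CCF4 beta-lactamase read by fluorescence after 2 h RT; normalised to 20 nM 17-beta-estradiol (100%) and DMSO (0%), Hill fit for EC50 and efficacy.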

[9] = molecular target: Estrogen receptor (Homo sapiens) (UniProt P03372); experiment: qHTS assay for small molecule antagonists of estrogen receptor alpha signaling (AID 588513; active = well fitted curve in the direction sought with a large enough effect in the signal ratio, with a control signal flat, not every such curve was filed as active; inconclusive = small, poorly fitted or top-dose-only effect, or effect the other way, or a change in a side signal; inactive = no such curve, though single readings can be large or run the other way; the % refers to the signal ratio; note: potency is the fitted concentration of half-maximal effect)
Method in brief: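 Antagonist mode: inhibition of 0.5 nM 17-beta-estradiol-driven beta-lactamase reporter in HEK 293 ER-alpha-UAS-bla cells, 18 h at 37C, CCF4 readout after 2 h at RT. Normalised to estradiol and DMSO; titration fitted to Hill.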

[10] = molecular target: Androgen receptor (Homo sapiens) (UniProt P10275); experiment: qHTS assay for small molecule antagonists of androgen receptor signaling (AID 588516; active = well fitted curve in the direction sought with a large enough effect in the signal ratio, with a control signal flat, not every such curve was filed as active; inconclusive = small, poorly fitted or top-dose-only effect, or effect the other way, or a change in a side signal; inactive = no such curve, though single readings can be large or run the other way; the % refers to the signal ratio; note: potency is the fitted concentration of half-maximal effect)
Androgen receptor (Homo sapiens), sequence (P10275 whole entry, looked up): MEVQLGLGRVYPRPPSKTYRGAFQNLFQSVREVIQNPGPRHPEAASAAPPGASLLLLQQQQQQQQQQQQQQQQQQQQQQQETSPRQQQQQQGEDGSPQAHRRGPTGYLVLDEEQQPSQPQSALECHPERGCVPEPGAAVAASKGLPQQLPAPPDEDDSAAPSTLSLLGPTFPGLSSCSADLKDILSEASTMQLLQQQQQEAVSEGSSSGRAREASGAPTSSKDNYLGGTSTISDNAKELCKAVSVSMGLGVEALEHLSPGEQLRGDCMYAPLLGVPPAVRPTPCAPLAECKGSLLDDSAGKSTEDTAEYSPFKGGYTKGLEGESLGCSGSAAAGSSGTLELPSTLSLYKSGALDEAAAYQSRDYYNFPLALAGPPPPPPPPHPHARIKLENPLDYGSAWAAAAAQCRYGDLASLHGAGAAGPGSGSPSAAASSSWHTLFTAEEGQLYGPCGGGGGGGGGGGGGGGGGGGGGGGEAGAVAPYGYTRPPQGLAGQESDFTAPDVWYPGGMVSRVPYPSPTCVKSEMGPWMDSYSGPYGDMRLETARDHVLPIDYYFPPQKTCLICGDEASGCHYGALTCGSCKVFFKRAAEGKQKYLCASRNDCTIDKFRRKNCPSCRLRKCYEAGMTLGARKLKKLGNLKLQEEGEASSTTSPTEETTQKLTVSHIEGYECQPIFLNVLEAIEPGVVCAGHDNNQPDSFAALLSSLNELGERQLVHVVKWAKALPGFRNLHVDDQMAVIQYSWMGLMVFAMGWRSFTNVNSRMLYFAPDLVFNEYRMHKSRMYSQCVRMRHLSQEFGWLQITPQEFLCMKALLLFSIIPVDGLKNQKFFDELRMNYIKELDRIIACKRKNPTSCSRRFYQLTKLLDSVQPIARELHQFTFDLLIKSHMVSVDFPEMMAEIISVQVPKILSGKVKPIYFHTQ
Method in brief: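 Antagonist mode: inhibition of R1881-stimulated (10 nM final) bla reporter in GeneBLAzer AR HEK 293 cells, 16 h at 37C, compounds titrated. IC50 and efficacy from Hill-equation fits of 405/460–530 nm FRET ratios.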

Measured: Potency

CC[C@@H](C(N)=O)N1CCCC1=O
inactive: [1] | [2] | [3] | [4] | [5] | [6]

c1ccc2sc(C3(N4CCCCC4)CCCCC3)cc2c1
inactive: [1] | [2] | [3] | [4] | [5] | [6] | [7]

O=C(O)Cc1cnc[nH]1
inactive: [1] | [2] | [3] | [4] | [5] | [6]

CC(=O)[C@H]1CCC2C3CC[C@H]4C[C@H](O)CC[C@]4(C)C3CC[C@@]21C (stereo partly specified)
inactive: [1] | [2] | [3] | [4] | [5] | [6]

O=C(O)CC[N+](=O)[O-]
inactive: [1] | [2] | [3] | [4] | [5] | [6]

CCCN(CCC)C1CCc2ccc(O)cc2C1 (stereo unspecified)
inactive: [1] | [2] | [3] | [4] | [5] | [6]

NC(=O)CN1CC(O)CC1=O (stereo unspecified)
inactive: [1] | [2] | [3] | [4] | [5] | [6]

CN1C2CCC1CC(OC(=O)c1cc(Cl)cc(Cl)c1)C2 (stereo unspecified)
inactive: [1] | [2] | [3] | [4] | [5]

NCCc1c[nH]c2ccccc12
inactive: [1] | [2] | [3] | [4] | [5] | [6]

NC(CP(=O)(O)O)C(=O)O (stereo unspecified)
inactive: [1] | [2] | [3] | [4] | [5] | [6]

O=C(O)[C@@H]1CCN1
inactive: [1] | [2] | [3] | [4] | [5] | [6]

Clc1cnc(Oc2ccc(Oc3ncc(Cl)cc3Cl)cc2)c(Cl)c1
inactive: [1] | [2] | [3] | [4] | [5] | [6]

C[N+]1(C)C2CCC1CC(OC(=O)C(CO)c1ccccc1)C2 (stereo unspecified)
inactive: [1] | [2] | [3] | [4] | [5] | [6]

COc1cc(C(O)CN)ccc1O (stereo unspecified)
inactive: [1] | [2] | [3] | [4] | [5] | [6]

C[C@@H]1O[C@H](C[N+](C)(C)C)C[C@H]1O
inactive: [1] | [2] | [3] | [4] | [5] | [6]

C/C=C(/C)C(=O)O[C@H]1C(C)=C2[C@H]([C@@H]1OC(=O)CCCCCCC)[C@@](C)(OC(C)=O)C[C@H](OC(=O)CCC)[C@@]1(O)[C@H]2OC(=O)[C@@]1(C)O
active: [3] 16.5 nM
inactive: [1] | [2]

CC(Cc1ccc(O)cc1)NCC(O)c1cc(O)cc(O)c1 (stereo unspecified)
inactive: [1] | [2] | [3] | [4] | [5] | [6]

O=C(Cc1ccc(Cl)c(Cl)c1)N1CCCCC1CN1CCCC1 (stereo unspecified)
inactive: [1] | [2] | [3] | [4]

O=C1CCCN1CC#CCN1CCCC1
inactive: [1] | [2] | [3] | [4] | [5] | [6] | [7]

C[C@]12N[C@H](Cc3ccccc31)c1ccccc12
inactive: [1] | [2] | [3] | [4] | [5] | [6]

C[C@]12CCC3C(CC[C@H]4C[C@H](O)CC[C@]34C)C1CC[C@@H]2C(=O)CO (stereo partly specified)
inactive: [1] | [2] | [3] | [4] | [5] | [6]

CS(=N)(=O)CC[C@H](N)C(=O)O (stereo partly specified)
inactive: [1] | [2] | [3] | [4] | [5] | [6]

CCCN1CCC[C@H](c2cccc(O)c2)C1
inactive: [1] | [2] | [3] | [4] | [5] | [6]

NC(N)=NOCCC(N)C(=O)O (stereo unspecified)
inactive: [1] | [2] | [3] | [4] | [5] | [6]

O=C(N[C@H]1CN2CCC1CC2)c1ccc(Cl)cc1
inactive: [1] | [2] | [3] | [4] | [5] | [6]

c1ccc(C2(c3ccccc3)CC2C2=NCCN2)cc1 (stereo unspecified)
inactive: [1] | [2] | [3] | [4] | [5]

Cn1cnc(CCN)c1
inactive: [1] | [2] | [3] | [4] | [5] | [6]

CC(C)NC(C)Cc1ccc(I)cc1 (stereo unspecified)
inactive: [1] | [2] | [3] | [4] | [5]

NC1CC1c1ccccc1 (stereo unspecified)
inactive: [1] | [2] | [3] | [4] | [5] | [6]

NC(CCP(=O)(O)O)C(=O)O (stereo unspecified)
inactive: [1] | [2] | [3] | [4] | [5] | [6]

NC1CCc2cc(O)c(O)cc2C1 (stereo unspecified)
inactive: [1] | [2] | [3] | [4] | [5] | [6]

CCCN1CCO[C@@H]2c3cc(O)ccc3OC[C@H]21
inactive: [1] | [2] | [3] | [4] | [5] | [6]

CC(C)Oc1cccnc1N(C)C1CCN(Cc2ccccc2)CC1
inactive: [1] | [2] | [3] | [4] | [5] | [6]

C[N+]1(C)C2CC(OC(=O)[C@H](CO)c3ccccc3)CC1C1OC12 (stereo partly specified)
inactive: [6]

CCCN1CCO[C@@H]2c3cc(O)ccc3OC[C@@H]21
inactive: [7]

CCOC(=O)c1cncn1[C@H](C)c1ccccc1
inactive: [7]

CCCCCC[C@H]1C(=O)O[C@H](C)[C@H](NC(=O)c2cccc(NC=O)c2O)C(=O)O[C@@H](C)[C@@H]1OC(=O)CC(C)C
inactive: [7] | [8]

O=S(=O)(O)C(F)(F)C(F)(F)C(F)(F)C(F)(F)F
inactive: [9]

O=[N+]([O-])/N=C1\NCCN1Cc1ccc(Cl)nc1
inactive: [9] | [8] | [10]

CC(C)(O)C(=O)Nc1ccc([N+](=O)[O-])c(C(F)(F)F)c1
inactive: [9] | [8]

Cc1nc(-c2ccc(-c3ccc(C(=O)N4CCc5cc6c(cc54)C4(CCN(C)CC4)CO6)cc3)c(C)c2)no1
inactive: [7]

CC(C)Oc1cccc(NC(=O)c2ccccc2C(F)(F)F)c1
inactive: [8]

COc1ccc(C(=O)c2c(C)n(CCN3CCOCC3)c3cc(I)ccc23)cc1
inactive: [7]

COCCOCCO
inactive: [9] | [8]

CCCCC(CC)COC(=O)c1ccccc1C(=O)OCC(CC)CCCC (stereo unspecified)
inactive: [9] | [8]

O=S(=O)(c1ccc(Cl)cc1)c1ccc(Cl)cc1
inactive: [9] | [8]

CC(=O)[O][Hg][c]1ccccc1
active: [4] 50100 nM | [9] 2240 nM [inconclusive] | [10] 2240 nM

O=C(O)CCCOc1ccc(Cl)cc1Cl
inactive: [4] | [10]

CCO/N=C(\CC)C1=C(O)CC(c2c(C)cc(C)cc2C)CC1=O (stereo unspecified)
inactive: [8] | [10]

C[C@H]1CCCC=CC2C[C@H](O)C[C@@H]2[C@H](O)C=CC(=O)O1 (stereo partly specified)
inactive: [7]

c1cc2ccc3cccc4ccc(c1)c2c34
inactive: [9] | [8] | [10]

Nc1c(Cl)c(Cl)c(Cl)c(Cl)c1Cl
inactive: [10]

Nc1ccc(Cl)cc1
inactive: [9] | [8]

COc1nn(CSP(=S)(OC)OC)c(=O)s1
inactive: [8]

Nc1ccc(Cl)cc1N
inactive: [10]

CCCN(CCC)c1c([N+](=O)[O-])cc(S(N)(=O)=O)cc1[N+](=O)[O-]
inactive: [8]

Nc1cccc2c(N)cccc12
inactive: [10]

O=[N+]([O-])c1c(Cl)c(Cl)cc(Cl)c1Cl
inactive: [9] | [8]

C=CC(=O)NCNC(=O)C=C
inactive: [9] | [8] | [10]

CCOCCOC(C)=O
inactive: [9] | [8]

O=[N+]([O-])c1c2ccccc2cc2ccccc12
inactive: [9]

O=C(O)COc1nc(Cl)c(Cl)cc1Cl
inactive: [9] | [8]

COC(C)(C)CCCC(C)C/C=C/C(C)=C/C(=O)OC(C)C (stereo unspecified)
inactive: [10]

c1ccc2occc2c1
inactive: [9] | [8]

OCCCBr
inactive: [9] | [8]

O=C(Nc1ccccc1-c1ccc(Cl)cc1)c1cccnc1Cl
inactive: [9] | [8]

C=CCC1=C(C)C(OC(=O)C2C(C=C(C)C)C2(C)C)CC1=O (stereo unspecified)
inactive: [9] | [8]

Nc1ccc(Sc2ccc(N)cc2)cc1
inactive: [9]

O=c1cccc2n1CC1CNC[C@H]2C1
inactive: [7]
